The supplement of paper PMC6555819

test system: VDR:RXRa (NR concentration 270 nM, RXRa partner concentration 90 nM); experiment: PBM binding z-score (relative to random genomic background probes); higher = stronger binding; sequences stand for … in GC…GCGATTGACAGCGTAGAATGAAGG
Description: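 Protein-binding microarray (Agilent 4x180K custom design, double-stranded 60-nt probes: 5' GC cap, 34-nt variable region, 24-nt constant primer region; full probe sequence given). Purified or IVT nuclear receptor:RXRα heterodimers (3:1 NR:RXRα, mostly 270:90 nM) or homodimers were incubated for 1 h in PBS with 2% milk and no ligand, then detected with Alexa488 antibodies. Fluorescence from o1-orientation probes (~5 replicates averaged) was converted to z-scores against 500 random hg19 background probes. Variable regions are seed direct-repeat (DR0–DR5) sites, all their single-nucleotide variants and half-site ablations.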

| Sequence | PBM binding z-score |
| --- | --- |
| CCGAGTGGGTTATGGGGCATTCAGGCAACGGTGA | -0.199 |
| CCTTACGGGTCACTGTCAGGTTATAGCATTTGGA | 3.87 |
| TCTAGCAGGCCCGAGGGTCACTCAAGAGGTACGG | 1.14 |
| CAAACTAAGTCAAGGTCAAAGTCGGTTTGTGCCA | 4.62 |
| ATCTCTAGGTAAAGATAGTTCACTGAATGCAAAT | 1.37 |
| GGAACGAGGGCAAGTTGATTGCAGAGTTTGATGG | 0.675 |
| GATACAGGGTCAAGGCCAGACTACGCGTATTGAT | 4.28 |
| TCTAGCAGGCCAGAGGGTCATTCAAGAGGTACGG | 2.25 |
| ATACCAAGGTGATCTTGAGGTCGTTGATACTAAC | 3.57 |
| CAAACTAAGTCACGAAAGGTCAAAGTCGAATGAC | 5.34 |
| AGAACGAGGGCACGCTGCGTTGATAGCAGAGTAG | 0.741 |
| CGTCCAGGGTCAGAGAGGTCAGTGAATGCCGAGT | 7.46 |
| TTACCAAGGTGAAGGTCCTTGATCCCTCTGTAGA | 0.388 |
| CGAAGGAGGGCATGAGTTGATAGCAAATGCCGAT | 0.513 |
| GTTGCTAGGTCAGGTTGGTCAGCTAACGGGTACG | 0.892 |
| TAGCCTAGGTCATGGGCCAGTATCCCACGCGAAC | 1.76 |
| CCGACTGGGGCACAAAGGTTACCATACCATCCGG | 1.73 |
| GCTGCTAGGCCAACTGATGGTCAGCTAAAGCTCG | -0.87 |
| GGAACGAGGGCAAAGATGATAGCATCTGTCGACG | 0.573 |
| TCTTGGAGATCAAGCAGGTTAAGAAAGCCTGAGT | 1.04 |

| Sequence | PBM binding z-score |
| --- | --- |
| CGACCAAGGTCAAAGGTCAGTGAAGAGATGACGG | 6.85 |
| GATACAGGGTCAGCCAGAGGCCAGAGTATGGAAA | 3.64 |
| TCTTGTGGATCAGCAGGTTAAGAAAGCTGGCCAA | 0.405 |
| AGTCAAAGTTCATCTAGGTAACTTAAGATATGCT | 4.95 |
| GGAACGAGGGCAAAATTGATAGCATCTGTCGACG | 0.352 |
| TCGAGTAGGTTATCAATGGGGCATTCAGCTTTCT | 0.361 |
| GCTTGTAGATTAAGGTTAAGAAAGACTAAGCTAA | 0.125 |
| TTACCAAGGTGTAGGTCGTTGATCCCTCTGTAGA | 0.256 |
| TCATGTAGGTAAAAGGTGAAAGTCGGTGTGGTAA | 1.57 |
| CTACCAAGGTGAACAAGGTCGTCGATTACTATTC | 5.98 |
| CCTCGGAGGGCAACAGGAGGTCAGAGCTGCCAGA | 3.12 |
| GGAACGAGGGCAAGTTGATAGCAGAGTTTGATGG | 0.688 |
| ATCTCTAGGTAACAAGTTCAGTGAGAGAGAGGAC | 2.22 |
| TAGCCCAGGTCATTCAGGGGCCAGTATAGAAAGC | 3.65 |
| TATTGTAGATCAACAGGAGGTTAAGAAAGATCGA | 0.587 |
| ATATGTAGGTTAAGGGTCACTCAGGTTGGTTCGC | 5.43 |
| AATATAGGGTCATCGTAGGCCAGAGTACGCACAG | 5.22 |
| CGTCCTAGGTCAAAGGTCAGTGAAGAGATGACGG | 5.56 |
| GCGACAGGGGCATCAGCAGGTTACCATAACTTAA | 0.517 |
| TGTCAAACTTCAAAGGTAACGTAAGTATCCACAC | 0.41 |
